BAZ2B inh = inhibitors of human BAZ2B bromodomain; Q9UIF8; AlphaScreen BAZ2B-H3K14Ac peptide displacement; Potency, µM (doses to about 114 µM), usual class: inhibitors; 360,000 tested, 4.4% active; further: nearly all actives have a fitted effect of over 60% in size
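Compounds, titrated to a top concentration of 110 uM, were incubated 30 min at room temperature with preformed BAZ2B/acetyl-K14 H3 peptide complex (50 nM each). Proximity signal was measured by AlphaScreen after 20 min with beads.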
JMJD2A Tudor = inhibitors of human JMJD2A Tudor domain; 390,000 tested, 4.4% active; AID 504339; Potency, µM (titrated, usually from 114 µM), usual class: inhibitors; AlphaScreen JMJD2A-Tudor / H3K4me3 peptide binding; O75164; further: nearly all actives have a fitted effect of over 50% in size
HP1b chromo inh = blocks HP1-beta chromodomain binding to methylated histone tails; P83916; AlphaScreen HP1-beta / biotin-H3K9me3 peptide binding; 390,000 tested, 0.56% active; Potency, µM (top dose mostly 114 µM), most hits filed as inhibitors; further: nearly all actives have a fitted effect of over 70% in size
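AlphaScreen: HP1-beta (50 nM) preformed 30 min with biotin-H3(1-18)K9me3 peptide (50 nM) in PBS pH 7.4, 0.01% Tween-20. Compound added for 30 min at RT, then streptavidin donor/nickel chelate acceptor beads (10 ug/mL) for 30 min.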
CtBP-E1A inh = inhibitors of CtBP/E1A interaction. AlphaScreen GST-E1A/His-CtBP binding, 1536-well; stronger effect = lower value. activity change, % (test concentration not listed). 340,000 tested, 0.49% active. AID 651724; in the data active means activity change below about -65%; inconclusive means mostly about -30% to -63%
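Protein mix (5X: 125 nM each GST-E1A, His-CtBP) was incubated with pinned compound 2 h at 37 deg C in dark, in 50 mM Tris pH 8.0 buffer with 300 mM NaCl. Glutathione donor and nickel acceptor beads followed; AlphaScreen signal read after 1 h.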
G9a block = inhibitors of human histone lysine methyltransferase G9a | G9a H3K9 monomethylation, AlphaScreen, 2 h | 350,000 tested, 8.8% active | Q96KQ7 | Potency, µM (doses to about 102 µM), actives largely listed as inhibitors | AID 504332; further: nearly all actives have a fitted effect of over 75% in size
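G9a (20 nM) was preincubated 15 min with compound, then reacted 2 h at room temperature with 500 nM biotin-H3K9 peptide and 20 µM SAM. Monomethyl-H3K9 detected by AlphaScreen using anti-H3K9me1 antibody.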
Six1-Eya2 inh = inhibitors of human Six1/Eya2 interaction | Q15475+O00167 | AlphaScreen GST-Six1/His-Eya2 binding, biochemical; stronger effect = lower value | activity change, % (no concentration beside the values) | 360,000 tested, 0.56% active | AID 651725; in the data active means activity change below about -65%; inconclusive means mostly about -30% to -63%
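Compounds are tested against tagged Six1 and Eya2 proteins bridged by glutathione donor and nickel acceptor beads; after a one-hour incubation at 37 °C without light, AlphaScreen emission is recorded.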
Each line names hits and unclear results; the compound was inactive in the other large screens. Rows were chosen to be rich in hits. Some 10% of all compounds tested hit in one or more screens of this group. Unless noted, the call rests on the fitted dose curve; in most records, active means well fitted inhibition curve with a large enough effect; inconclusive means small, poorly fitted or top-dose-only effect; inactive means no such curve, though single readings can be large or run the other way.

O=C1CCCC2=C1C1(CCCC1)N=C(Nc1nc3cc4ccccc4cc3o1)N2	JMJD2A Tudor 89.1µM (no result: BAZ2B inh, HP1b chromo inh, CtBP-E1A inh, G9a block, Six1-Eya2 inh)
COC(=O)C1=C(C)N(c2cc(C)cc(C)c2)/C(=C/c2ccco2)C1=O	BAZ2B inh 50µM, JMJD2A Tudor 79µM, G9a block inconclusive
CN1CCN(c2ncc3nc(-c4cc(F)cc(F)c4)c(=O)n(-c4ccccc4)c3n2)CC1	none (no result: BAZ2B inh, JMJD2A Tudor, HP1b chromo inh, CtBP-E1A inh, Six1-Eya2 inh)
CCOc1ccc(NC(=S)Nc2cc(C)[nH]n2)cc1	BAZ2B inh inconclusive, JMJD2A Tudor inconclusive
O=C1CC[C@@H]2CC(N3CCN(c4ccccc4)CC3)C[C@@H]3CCN1[C@H]23 (stereo not given in full)	none (no result: BAZ2B inh, G9a block)
CCc1cc[n+](/C(C(=S)Nc2cccc(C)c2)=C(/[O-])c2ccc(C)c([N+](=O)[O-])c2)cc1	BAZ2B inh inconclusive, HP1b chromo inh inconclusive, G9a block 40µM
COc1ccc(Nc2nnc(-c3ccncc3)s2)cc1Cl	G9a block 8.91µM
CCn1c(=O)c(C(=O)Nn2c(C)nc3ccccc3c2=O)c(O)c2ccccc21	BAZ2B inh 50µM
O=C1Nc2ccccc2C1Cc1ccccn1 (stereo not given)	BAZ2B inh inconclusive, JMJD2A Tudor 89.1µM, G9a block inconclusive
COCCNC(=O)c1cc2cc(Cl)cc(Cl)c2oc1=O	HP1b chromo inh inconclusive, G9a block 44.7µM
O=[N+]([O-])c1nccn1CCCCCCN1CCOCC1	none (no result: BAZ2B inh, JMJD2A Tudor, HP1b chromo inh, G9a block)
CCOc1cc(-c2ccc(OC(=O)c3ccccc3F)cc2)cc(=O)c2c(C)oc(C)c12	BAZ2B inh inconclusive (no result: CtBP-E1A inh, Six1-Eya2 inh)
COc1ccc(-c2nc(C)sc2C)cc1	JMJD2A Tudor 32µM, HP1b chromo inh inconclusive, G9a block inconclusive
O=[N+]([O-])c1cccnc1Oc1ccc(F)cc1	none
COc1ccc(CCNC(=O)CN(c2cc(C(F)(F)F)ccc2Cl)S(C)(=O)=O)cc1	none (no result: CtBP-E1A inh, Six1-Eya2 inh)
Nc1n[nH]c(N)c1N=Nc1ccccc1F	BAZ2B inh inconclusive, JMJD2A Tudor inconclusive
CCc1nnc2c3ccccc3nc(N3CCN(c4cc(Cl)ccc4C)CC3)n12	none (no result: CtBP-E1A inh, Six1-Eya2 inh)
Cc1ccc(C2CC(=O)Oc3c(C(C)C)ccc(C)c32)cc1 (stereo not given)	none (no result: BAZ2B inh, JMJD2A Tudor, HP1b chromo inh, CtBP-E1A inh, Six1-Eya2 inh)
CCn1nc([N+](=O)[O-])c2c(-c3nc4ccccc4o3)c(N)n(CCCOC)c2c1=O	BAZ2B inh 56µM, JMJD2A Tudor inconclusive, G9a block inconclusive
CC(C)NC(=O)c1ccccc1NC(=O)C1COc2ccccc2O1 (stereo not given)	JMJD2A Tudor 50.1µM
Cc1ccc(OCCN2C(=O)c3ccccc3C2=O)c([N+](=O)[O-])c1	none
N#CC1=C(S)N(c2ccccc2)C(c2ccc(-c3ccc(Cl)c(Cl)c3)o2)NC1=O (stereo not given)	BAZ2B inh inconclusive, JMJD2A Tudor inconclusive, G9a block inconclusive
CCCOc1ccc(-c2nc(C#N)c(NCC3CCCO3)o2)cc1 (stereo not given)	BAZ2B inh 50.1µM, JMJD2A Tudor inconclusive, G9a block 70.8µM
Cc1ccc(/C=N\NC(=O)COc2ccc(C)cc2[N+](=O)[O-])cc1	G9a block inconclusive
C=CCn1c(SCC(=O)c2ccc(O)c(O)c2)nnc1-c1ccccc1OC	BAZ2B inh 50.1µM, JMJD2A Tudor inconclusive, G9a block 5.01µM
Nc1ccccc1C(=O)N=Nc1[nH]c(N)c2ccccc12	BAZ2B inh 35µM, JMJD2A Tudor 79µM, CtBP-E1A inh -87, Six1-Eya2 inh -76
CN1C(=O)CCS(=O)(=O)C1c1ccc(Cl)c(Cl)c1 (stereo not given)	none (no result: BAZ2B inh, JMJD2A Tudor, HP1b chromo inh, G9a block)
CCOC(=O)C(=Cc1ccc(-n2ccnc2)cc1)C(=O)OCC	BAZ2B inh inconclusive, G9a block 45µM
CCOc1ccc(NC(=O)Nc2cc(C(=O)O)ccc2N2CC3CC(C2)c2cccc(=O)n2C3)cc1 (stereo not given)	none
CSc1nc2ccc(NC(=O)c3ccccn3)cc2s1	JMJD2A Tudor 28.2µM, G9a block inconclusive
COc1ccc(-c2onc(C)c2C)cc1S(=O)(=O)NCCc1ccco1	BAZ2B inh 50µM, JMJD2A Tudor inconclusive, G9a block inconclusive
CCc1ccccc1NC(=O)c1cnc2sc(N3CCOCC3)nn2c1=O	none (no result: CtBP-E1A inh, Six1-Eya2 inh)
Nc1ncnc2c1ncn2[C@@H]1O[C@H](CNCc2ccc(-n3cccn3)cc2)[C@@H](O)[C@H]1O	none (no result: BAZ2B inh, G9a block)

Source: PubChem (National Center for Advancing Translational Sciences (NCATS))
